# Screens deposited in PubChem BioAssay by The Scripps Research Institute Molecular Screening Center.
# Compounds with a hit are over-represented: about 3.5% of the library has one in this group of screens.
# GPR151 activ = activates the human receptor GPR151; Q8TDV0; PathHunter beta-arrestin GPR151 cells, luminescence; activation, % at 11.2 µM; 650,000 tested, 1% active; in the data active = activation above about 4.9%;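 note: 0% = median of compound wells and 100% = cells with positive control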
# Target sequence (Q8TDV0 whole entry, looked up): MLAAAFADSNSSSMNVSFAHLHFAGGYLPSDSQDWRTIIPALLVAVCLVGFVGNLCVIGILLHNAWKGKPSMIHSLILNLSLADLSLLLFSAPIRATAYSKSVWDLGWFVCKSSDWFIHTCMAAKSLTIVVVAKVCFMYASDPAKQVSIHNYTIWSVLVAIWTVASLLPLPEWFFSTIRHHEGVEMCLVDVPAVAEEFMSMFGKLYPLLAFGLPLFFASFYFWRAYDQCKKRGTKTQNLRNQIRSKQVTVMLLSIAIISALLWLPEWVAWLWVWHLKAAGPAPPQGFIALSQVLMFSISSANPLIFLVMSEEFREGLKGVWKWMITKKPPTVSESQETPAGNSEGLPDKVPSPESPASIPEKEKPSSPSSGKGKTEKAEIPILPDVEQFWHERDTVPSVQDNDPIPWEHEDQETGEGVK
# FBW7 activator = activators of human E3 ligase FBW7; Q969H0; AlphaScreen FBW7–phospho-cyclin E peptide binding, activator screen; normalized activity (activation), % at 26.1 µM; 650,000 tested, 0.13% active; in the data active = normalized activity above about 1.9%;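 note: purified mutant Fbw7 with reduced substrate affinity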
# TEAD-YAP block = TEAD-YAP interaction inhibition. HEK-TIYL cells, TEAD-Gal4/YAP UAS-luciferase luminescence. inhibition, % at 9.12 µM. 640,000 tested, 1.4% active; in the data active = inhibition above about 32%;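 note: 0% = median of test compound wells and 100% = reference inhibitor wells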
# MITF primary = inhibitors of human MITF; AlphaScreen MITF homodimerization, bead proximity signal; 650,000 tested, 0.91% active; O75030; inhibition, % at 2.6 µM; in the data active = inhibition above about 50%;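 note: 0% = vehicle wells with protein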
# Starred values were filed as active, the others as inactive; ! = not active in a repeat.
SMILES,GPR151 activ,FBW7 activator,TEAD-YAP block,MITF primary
CCOC(=O)c1cccc2c1N[C@@H](c1ccc(C(=O)O)cc1)[C@H]1CC=C[C@@H]21,-0.1,-0.7,7.8,76.3*
COc1cccc(/C=N/NC(=O)COc2cccc(C)c2C)c1O,3.7,-0.1,1.9,-9.0
COC(=O)C(C)NC(=O)c1ccc([N+](=O)[O-])cc1[N+](=O)[O-] (centres undefined),2.4,-0.5,-15.3,-3.0
Cc1nc2ccc(-c3cnn(-c4cccc(N5CCOCC5)c4)c3)cc2c(=O)n1C,0.1,-0.3,87.1*,7.5
COc1ccc(CCNc2ncnc3sccc23)cc1OC,3.4,0.6,55.5*,18.9
CCOC(=O)c1[nH]c(C)c(C(=O)c2ccccc2)c1C,1.7,0.0,48.0*,6.9
Cc1ccc(Cc2cnc(NC(=O)/C=C/c3ccco3)s2)cc1,1.6,0.1,58.0*,5.3
O=c1cc(-c2cccs2)oc2ccc(O)cc12,-3.4,-0.6,-12.0,7.0
COc1cccc(C2=CC(c3ccc(OC)cc3OC)n3ncnc3N2)c1 (centres undefined),-1.1,-0.1,39.7*,3.0
O=C(Nc1nnc(C23CC4CC(CC(C4)C2)C3)s1)c1cccs1,0.4,0.0,32.7*,6.3
CC1=C(C(=O)OCCOC(C)C)C(c2cccc(Br)c2)NC(=O)N1 (centres undefined),0.3,-0.1,11.9,-3.2
O=C(NCC1CCC2(CCN(Cc3ccccn3)CC2)O1)c1ccccc1Cl (centres undefined),-0.2,0.2,8.3,8.7
CCOc1ccc(C(=O)n2nc(N)c3cc4cc(OC)ccc4nc32)cc1,1.8,-0.2,38.2*,14.7
CC(=O)Nc1ccc(N(C)C(C)=O)cc1,0.0,0.0,1.2,6.5
O=C(COc1ccc2c(c1)C(=O)CC2)NCc1ccccc1,4.4,0.1,-3.2,0.7
COc1ccc(C=Nc2ccc(OC(C)=O)cc2)cc1,0.7,-0.3,-20.2,-1.6
Cc1nc2sccn2c1C(=O)Nc1cccc(Oc2ccccc2)c1,-1.3,0.2,-4.0,9.9
Cc1c(C(=O)NNC(=O)c2ccn(C)n2)nnn1-c1nonc1N,0.4,0.6,13.1,0.4
Cc1ccc(C(=O)/C=C/Nc2ccc(Br)cc2F)o1,-0.5,-0.2,77.2*,6.2
Cc1ccccc1-n1c(-c2ccc(Cl)cc2Cl)n[nH]c1=S,0.5,1.9*,-2.8,16.4
Cc1ccc(NC(=O)CSc2nnc(-c3cccnc3)s2)cc1,1.9,0.0,-3.5,7.7
COCCOC(=O)c1ccc(NC(=O)C(C)(C)C)cc1,-1.0,0.0,-45.7,13.1
O=C(c1n[nH]c2c1CCCC2)n1ccnc1,1.0,-0.1,54.2*,10.3
COc1ccc(-c2cc(C3CC3)nc(SCC(=O)c3ccc(Br)cc3)c2C#N)cc1,-0.9,0.1,-1.9,6.9
COc1ccc(OC)c(C2CNC(=O)C2)c1 (centres undefined),-0.1,0.1,2.0,0.5
SMILES,GPR151 activ,FBW7 activator,TEAD-YAP block,MITF primary
Cc1ccc(C(=O)Nc2cc3ccccc3oc2=O)cc1,-2.3,0.0,86.5*,8.1
COc1cc(C(=O)N2CCN(c3cccc(Cl)c3)CC2)cc(OC)c1OC,0.5,0.0,52.2*,3.3
Cc1ccccc1-n1c(O)c(/C=C2\C=CC=N2)c(=O)[nH]c1=O,-2.1,0.2,57.0*,9.4
COc1cc(/C=N/NC(C)(C)C)ccc1OC(=O)c1cccs1,-0.1,0.2,4.2,12.7
COc1cccc(CNC(=O)c2cc(-c3ccncc3)nc3ccccc23)c1,-1.3,-0.2,5.7,6.1
COc1ccccc1NC(CC(=O)c1ccccc1)C(=O)O (centres undefined),0.1,0.0,54.2*,-7.1
Cc1ccc(C(=O)Nc2nc(Cl)c(C#N)s2)cc1,-11.7,0.0,70.6*,1.7
Cc1noc(C)c1-c1nc(Nc2ccc(N3CCOCC3)cc2)c2ncn(Cc3ccc(C(F)(F)F)cc3)c2n1,-1.0,0.7,32.4*,9.2
CN1CCN(c2ccc(-c3nc4ccc(C(=O)Nc5ccccc5)cc4s3)cc2)CC1,-2.2,0.5,-23.5,4.9
Cn1c(=O)cc(C(=O)Nc2ccc(F)c(F)c2)[nH]c1=O,1.1,0.0,7.2,4.7
COC(=O)c1c[nH]n2c(NC3CCC(C)CC3)c(-c3ccc(OC(C)C)c(OC)c3)nc12 (centres undefined),-1.2,0.0,-16.5,4.3
O=C(c1cc2ccccc2o1)c1coc2ccc(O)cc12,-8.3,0.0,64.6*,-7.5
Cc1cc(C)c(CSc2nnnn2-c2ccc(C(N)=O)cc2)c(C)c1,-1.7,0.5,61.1*,18.6
COc1ccc(C(=O)Nn2c(SCC(=O)Nc3ccc(C)cc3)nc3ccccc3c2=O)cc1,-1.4,-0.1,87.7*,-5.2
CCOC(=O)C1=C(C)N=c2s/c(=C\c3cccc(OCc4ccc(Cl)cc4)c3)c(=O)n2C1c1ccc2c(c1)OCO2 (centres undefined),-1.7,0.5,-2.6,13.8
COc1ccc(-c2[nH]nc3nc(-c4ccc(N5CCN(C)CC5)nc4)ccc23)cc1OC,0.9,0.7,-44.0,19.9
O=C(Nc1cc(-c2ccccc2Oc2ccc(F)cc2)ccn1)C1CCOC1 (centres undefined),3.3,1.2,25.6,22.2
COc1cccc(OCc2nc3ccc(-c4ccnc(N)n4)cc3[nH]2)c1,0.1,-0.1,49.8*,3.9
Cc1cccc(C)c1NC(=O)C1CC2CCCN2C12C(=O)Nc1ccccc12 (centres undefined),-1.3,0.0,-3.7,-2.6
CCNS(=O)(=O)c1ccc(OC)c2ncccc12,-0.8,0.0,-8.0,-7.6
O=C(CCCC(=O)OCC(=O)c1ccccc1)Nc1ccccc1,0.3,0.0,-0.6,3.7
Cc1sc(NC(=O)CCCC(=O)O)c(C(N)=O)c1-c1ccccc1,-0.4,-0.1,45.3*,1.0
CN1C(=O)/C(=C/c2ccccc2O)NC1=S,-1.1,0.5,15.5,1.1
CCN(CC)c1ccc(C2C(C(=O)OC3CCCCC3)=C(C)NC3=C2C(=O)CC(c2ccc(Cl)cc2)C3)cc1 (centres undefined),1.0,0.1,7.3,-8.0
Cc1cc2nc3s/c(=C/c4cc5c(cc4[N+](=O)[O-])OCO5)c(=O)n3c2cc1C,1.9,0.0,-5.5,0.5
SMILES,GPR151 activ,FBW7 activator,TEAD-YAP block,MITF primary
CCN1CCN(C2CCN(Cc3ccccc3[N+](=O)[O-])CC2)CC1,0.9,0.3,-14.8,8.7
COc1ccc(C(=O)NNC(=O)c2ccccn2)cc1,-8.9,-0.3,93.7*,-3.5
CCOc1ccc(/C=N/NC(=O)c2ccccc2NC(=O)c2ccc(OC)cc2)cc1,1.2,-0.2,55.4*,-8.3
COc1ccc(SCC(=O)Nc2c3c(nn2C)CCC3)cc1,1.1,0.3,38.2*,9.5
COc1cccc(-c2ccc(SCC(=O)Nc3cccc(NC(C)=O)c3)nn2)c1,-11.6,-0.2,-54.2,-7.7
Fc1ccc(-c2cc3c(nn2)Nc2ccccc2N3)cc1,-4.6,0.0,85.7*,4.7
O=C(c1ccc(S(=O)(=O)c2ccccc2Cl)c([N+](=O)[O-])c1)N1CCC2(CC1)OCCO2,0.6,0.0,11.1,3.1
CCOC(=O)c1ccc(CN2C(=O)C(=O)c3cc(OC(F)(F)F)ccc32)o1,-0.8,-0.2,66.5*,-3.1
